Test results from paper PMC7862700, “An all-to-all approach to the identification of sequence-specific readers for epigenetic DNA modifications on cytosine”.

Columns and labels:
Experiment in all cases: DAPPL (digital affinity profiling via proximity ligation, sequencing); 10 mM Tris-HCl pH 7.5, 50 mM NaCl, 1 mM DTT, 4% glycerol, room temperature, 30 min; GST-TFs on glutathione beads, 16-mer random dsDNA library, 0.1% formaldehyde crosslink after washing; high values mean tight binding
Conditions in all cases: protein: recombinant; tags: N-terminal GST; dsDNA, one strand shown
FLI1 = target: T1, FLI1 (Homo sapiens, UniProt Q01543 1-452)
T1 sequence: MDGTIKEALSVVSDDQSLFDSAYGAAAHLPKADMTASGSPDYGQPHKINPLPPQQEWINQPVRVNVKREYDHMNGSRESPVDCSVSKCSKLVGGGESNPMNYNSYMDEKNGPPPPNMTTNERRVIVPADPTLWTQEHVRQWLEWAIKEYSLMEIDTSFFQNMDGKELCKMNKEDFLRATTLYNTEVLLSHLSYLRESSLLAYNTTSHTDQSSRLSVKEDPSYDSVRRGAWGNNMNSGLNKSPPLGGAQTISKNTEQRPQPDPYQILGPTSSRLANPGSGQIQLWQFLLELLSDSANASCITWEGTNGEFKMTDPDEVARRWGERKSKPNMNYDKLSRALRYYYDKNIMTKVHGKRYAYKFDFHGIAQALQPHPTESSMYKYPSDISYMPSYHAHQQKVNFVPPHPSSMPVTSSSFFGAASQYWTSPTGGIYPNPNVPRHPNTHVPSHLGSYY
How it was run: (§1)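 The binding signal reported is, for every hexamer, its read frequency for a factor over its read frequency for the tag-only sample. Reads came from pools of yeast-expressed, GST-fused human transcription factors on glutathione beads, barcoded with DNA and mixed with that sample, which were incubated with 200 nmole of a random double-stranded 16-mer DNA library in Tris/NaCl/DTT/glycerol buffer at room temperature for 30 min. After washing, the pools were crosslinked with 0.1% formaldehyde, proximity-ligated with BsaI/T4 ligase for 1 h at 37 °C, PCR-amplified and sequenced on an Illumina NextSeq500.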

ELK1 = target: T2, ELK1 (Homo sapiens, UniProt P19419 1-428)
T2 sequence: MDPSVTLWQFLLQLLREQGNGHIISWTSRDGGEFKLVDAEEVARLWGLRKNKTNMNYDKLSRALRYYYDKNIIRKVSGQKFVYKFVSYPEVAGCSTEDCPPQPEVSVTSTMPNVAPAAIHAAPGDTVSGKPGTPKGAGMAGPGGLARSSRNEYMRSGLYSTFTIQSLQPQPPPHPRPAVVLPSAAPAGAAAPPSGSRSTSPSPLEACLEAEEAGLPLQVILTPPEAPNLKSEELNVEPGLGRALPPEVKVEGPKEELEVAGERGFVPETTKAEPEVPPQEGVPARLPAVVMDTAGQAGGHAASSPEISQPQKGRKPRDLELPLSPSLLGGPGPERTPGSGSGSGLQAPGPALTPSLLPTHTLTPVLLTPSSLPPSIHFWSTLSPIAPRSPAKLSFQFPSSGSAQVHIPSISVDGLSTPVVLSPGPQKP
How it was run: as §1

GABPA = target: T3, GABPA (Homo sapiens, UniProt Q06546 1-454)
T3 sequence: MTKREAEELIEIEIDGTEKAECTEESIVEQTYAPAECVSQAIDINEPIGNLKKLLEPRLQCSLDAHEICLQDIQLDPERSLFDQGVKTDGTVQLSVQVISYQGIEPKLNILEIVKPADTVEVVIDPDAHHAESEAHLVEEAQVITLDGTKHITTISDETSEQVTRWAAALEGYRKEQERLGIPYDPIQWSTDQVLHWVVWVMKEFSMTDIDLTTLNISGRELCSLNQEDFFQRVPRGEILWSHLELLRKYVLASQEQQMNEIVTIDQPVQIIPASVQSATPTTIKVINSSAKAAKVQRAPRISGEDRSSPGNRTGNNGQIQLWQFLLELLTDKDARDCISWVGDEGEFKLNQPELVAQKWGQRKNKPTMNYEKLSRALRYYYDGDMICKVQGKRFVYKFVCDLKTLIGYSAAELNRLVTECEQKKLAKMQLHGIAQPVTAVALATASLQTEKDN
How it was run: as §1

ERG = target: T4, ERG (Homo sapiens, UniProt P11308 1-479)
T4 sequence: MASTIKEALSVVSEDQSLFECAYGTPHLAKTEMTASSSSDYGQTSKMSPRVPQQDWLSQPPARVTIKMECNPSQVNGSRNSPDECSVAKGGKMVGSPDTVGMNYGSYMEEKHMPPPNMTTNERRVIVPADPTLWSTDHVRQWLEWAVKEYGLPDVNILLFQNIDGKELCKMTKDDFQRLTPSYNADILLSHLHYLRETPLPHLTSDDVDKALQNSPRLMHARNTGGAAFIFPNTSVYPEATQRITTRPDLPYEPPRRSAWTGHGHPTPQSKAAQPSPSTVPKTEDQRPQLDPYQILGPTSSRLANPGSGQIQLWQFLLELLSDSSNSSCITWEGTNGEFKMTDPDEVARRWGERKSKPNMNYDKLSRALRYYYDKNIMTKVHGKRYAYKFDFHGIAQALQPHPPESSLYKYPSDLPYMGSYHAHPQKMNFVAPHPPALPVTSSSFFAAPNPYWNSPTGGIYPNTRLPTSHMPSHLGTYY
How it was run: as §1

ELF1 = ELF1 (Homo sapiens, UniProt P32519 1-619)
ELF1, sequence (P32519 whole entry): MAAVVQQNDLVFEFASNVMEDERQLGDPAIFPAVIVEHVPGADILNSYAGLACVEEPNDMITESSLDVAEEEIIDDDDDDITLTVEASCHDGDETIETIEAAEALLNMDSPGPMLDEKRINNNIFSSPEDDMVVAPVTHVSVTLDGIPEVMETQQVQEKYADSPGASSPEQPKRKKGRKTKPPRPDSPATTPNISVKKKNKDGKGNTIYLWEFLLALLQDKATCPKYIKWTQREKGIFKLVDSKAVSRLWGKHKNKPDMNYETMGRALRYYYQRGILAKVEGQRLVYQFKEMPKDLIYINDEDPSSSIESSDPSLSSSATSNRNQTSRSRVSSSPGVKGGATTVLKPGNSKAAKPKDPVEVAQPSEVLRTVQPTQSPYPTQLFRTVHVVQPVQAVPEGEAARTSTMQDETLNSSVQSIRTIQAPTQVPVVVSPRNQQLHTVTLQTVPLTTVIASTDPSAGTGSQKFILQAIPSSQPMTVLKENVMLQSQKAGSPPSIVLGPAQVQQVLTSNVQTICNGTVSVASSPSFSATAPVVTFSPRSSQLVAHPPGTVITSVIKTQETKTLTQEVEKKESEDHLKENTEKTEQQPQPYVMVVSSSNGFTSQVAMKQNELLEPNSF
How it was run: as §1

EHF = target: T5, EHF (Homo sapiens, UniProt Q9NZC4 1-300)
T5 sequence: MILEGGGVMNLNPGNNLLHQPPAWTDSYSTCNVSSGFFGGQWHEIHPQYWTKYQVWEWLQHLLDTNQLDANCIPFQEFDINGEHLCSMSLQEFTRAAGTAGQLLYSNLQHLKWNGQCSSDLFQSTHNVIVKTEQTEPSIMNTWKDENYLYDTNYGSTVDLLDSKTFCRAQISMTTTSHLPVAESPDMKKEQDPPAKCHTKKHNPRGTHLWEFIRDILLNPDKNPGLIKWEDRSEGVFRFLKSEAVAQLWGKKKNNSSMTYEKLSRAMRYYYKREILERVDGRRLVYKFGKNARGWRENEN
How it was run: as §1

SPI1 = SPI1 (Homo sapiens, UniProt P17947 1-270)
How it was run: as §1

SPIB = SPIB (Homo sapiens, UniProt Q01892 1-262)
SPIB, sequence (Q01892 whole entry): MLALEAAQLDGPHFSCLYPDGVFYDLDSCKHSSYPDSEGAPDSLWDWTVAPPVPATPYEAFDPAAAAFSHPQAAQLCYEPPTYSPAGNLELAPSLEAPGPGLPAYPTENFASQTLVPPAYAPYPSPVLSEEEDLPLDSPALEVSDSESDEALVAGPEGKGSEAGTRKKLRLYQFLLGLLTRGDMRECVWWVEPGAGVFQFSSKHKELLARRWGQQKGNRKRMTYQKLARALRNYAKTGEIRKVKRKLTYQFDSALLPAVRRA
How it was run: as §1

ELK3 = target: T6, ELK3 (Homo sapiens, UniProt P41970 1-407)
T6 sequence: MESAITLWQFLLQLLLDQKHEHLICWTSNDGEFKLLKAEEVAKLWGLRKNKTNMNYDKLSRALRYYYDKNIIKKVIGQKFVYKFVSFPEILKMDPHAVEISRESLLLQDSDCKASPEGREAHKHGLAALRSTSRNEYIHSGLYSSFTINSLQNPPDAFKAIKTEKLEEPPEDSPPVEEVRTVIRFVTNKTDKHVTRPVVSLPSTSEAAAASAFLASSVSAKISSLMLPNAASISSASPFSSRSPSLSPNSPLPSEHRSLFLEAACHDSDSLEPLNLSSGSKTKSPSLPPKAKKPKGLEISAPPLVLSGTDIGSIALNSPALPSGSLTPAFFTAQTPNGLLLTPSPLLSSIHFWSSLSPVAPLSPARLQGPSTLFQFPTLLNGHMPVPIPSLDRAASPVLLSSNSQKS
How it was run: as §1

Sequence | binding signal (FLI1) | binding signal (ELK1) | binding signal (GABPA) | binding signal (ERG) | binding signal (ELF1) | binding signal (EHF) | binding signal (SPI1) | binding signal (SPIB) | binding signal (ELK3)
ACAATT | 1.33 fold enrichment (6-mer frequency, TF over GST control) | 1.27 fold enrichment (6-mer frequency, TF over GST control) | 1.15 fold enrichment (6-mer frequency, TF over GST control) | 1.32 fold enrichment (6-mer frequency, TF over GST control) | 1.32 fold enrichment (6-mer frequency, TF over GST control) | 1.23 fold enrichment (6-mer frequency, TF over GST control) | 1.23 fold enrichment (6-mer frequency, TF over GST control) | 1.2 fold enrichment (6-mer frequency, TF over GST control) | 1.25 fold enrichment (6-mer frequency, TF over GST control)
CTTTGA | 1.29 fold enrichment (6-mer frequency, TF over GST control) | 1.22 fold enrichment (6-mer frequency, TF over GST control) | 1.26 fold enrichment (6-mer frequency, TF over GST control) | 1.26 fold enrichment (6-mer frequency, TF over GST control) | 1.26 fold enrichment (6-mer frequency, TF over GST control) | 1.16 fold enrichment (6-mer frequency, TF over GST control) | 1.21 fold enrichment (6-mer frequency, TF over GST control) | 1.24 fold enrichment (6-mer frequency, TF over GST control) | 1.15 fold enrichment (6-mer frequency, TF over GST control)
GAAATC | 1.38 fold enrichment (6-mer frequency, TF over GST control) | 1.47 fold enrichment (6-mer frequency, TF over GST control) | 1.34 fold enrichment (6-mer frequency, TF over GST control) | 1.65 fold enrichment (6-mer frequency, TF over GST control) | 1.36 fold enrichment (6-mer frequency, TF over GST control) | 1.53 fold enrichment (6-mer frequency, TF over GST control) | 1.4 fold enrichment (6-mer frequency, TF over GST control) | 1.55 fold enrichment (6-mer frequency, TF over GST control) | 1.42 fold enrichment (6-mer frequency, TF over GST control)
AACTAG | 1.06 fold enrichment (6-mer frequency, TF over GST control) | 1.15 fold enrichment (6-mer frequency, TF over GST control) | 1.22 fold enrichment (6-mer frequency, TF over GST control) | 1.21 fold enrichment (6-mer frequency, TF over GST control) | 1.16 fold enrichment (6-mer frequency, TF over GST control) | 1.12 fold enrichment (6-mer frequency, TF over GST control) | 1.11 fold enrichment (6-mer frequency, TF over GST control) | 1.07 fold enrichment (6-mer frequency, TF over GST control) | 1.11 fold enrichment (6-mer frequency, TF over GST control)
GCTCTA | 1.17 fold enrichment (6-mer frequency, TF over GST control) | 1.09 fold enrichment (6-mer frequency, TF over GST control) | 1.11 fold enrichment (6-mer frequency, TF over GST control) | 1.24 fold enrichment (6-mer frequency, TF over GST control) | 1.13 fold enrichment (6-mer frequency, TF over GST control) | 1.23 fold enrichment (6-mer frequency, TF over GST control) | 1.04 fold enrichment (6-mer frequency, TF over GST control) | 1.09 fold enrichment (6-mer frequency, TF over GST control) | 1.09 fold enrichment (6-mer frequency, TF over GST control)
TACTGT | 1.15 fold enrichment (6-mer frequency, TF over GST control) | 1.21 fold enrichment (6-mer frequency, TF over GST control) | 1.13 fold enrichment (6-mer frequency, TF over GST control) | 1.12 fold enrichment (6-mer frequency, TF over GST control) | 1.12 fold enrichment (6-mer frequency, TF over GST control) | 1.19 fold enrichment (6-mer frequency, TF over GST control) | 1.11 fold enrichment (6-mer frequency, TF over GST control) | 1.12 fold enrichment (6-mer frequency, TF over GST control) | 1.11 fold enrichment (6-mer frequency, TF over GST control)
TTTGCG | 1.27 fold enrichment (6-mer frequency, TF over GST control) | 1.29 fold enrichment (6-mer frequency, TF over GST control) | 1.26 fold enrichment (6-mer frequency, TF over GST control) | 1.14 fold enrichment (6-mer frequency, TF over GST control) | 1.27 fold enrichment (6-mer frequency, TF over GST control) | 1.19 fold enrichment (6-mer frequency, TF over GST control) | 1.32 fold enrichment (6-mer frequency, TF over GST control) | 1.19 fold enrichment (6-mer frequency, TF over GST control) | 1.11 fold enrichment (6-mer frequency, TF over GST control)
